Source: PubChem BioAssay AID1006 (Sanford-Burnham Center for Chemical Genomics, 2008)
Out of some 200,000 compounds screened, about 3,000 (1.5%) were called active. This is one part of a sample in which actives are shown more often than they occur. Values without a mark were called inactive.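 Rule for the calls: active = inhibition above about 50% when tested at 10 µM (limit read from the data); inactive = the rest.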

The compounds below were run against Luciferin 4-monooxygenase (Photinus pyralis) (UniProt P08659) (assay: inhibition of purified FLuc reporter enzyme – biochemical, luminescence, ATPLite, artefact control for luciferase-based inhibitor screens, primary screen (AID 1006)). Conditions: ATPLite firefly luciferase biochemical luminescence, 10 min; at 10 µM; stronger effect = higher value.
Luciferin 4-monooxygenase (Photinus pyralis), sequence (P08659 whole entry, looked up): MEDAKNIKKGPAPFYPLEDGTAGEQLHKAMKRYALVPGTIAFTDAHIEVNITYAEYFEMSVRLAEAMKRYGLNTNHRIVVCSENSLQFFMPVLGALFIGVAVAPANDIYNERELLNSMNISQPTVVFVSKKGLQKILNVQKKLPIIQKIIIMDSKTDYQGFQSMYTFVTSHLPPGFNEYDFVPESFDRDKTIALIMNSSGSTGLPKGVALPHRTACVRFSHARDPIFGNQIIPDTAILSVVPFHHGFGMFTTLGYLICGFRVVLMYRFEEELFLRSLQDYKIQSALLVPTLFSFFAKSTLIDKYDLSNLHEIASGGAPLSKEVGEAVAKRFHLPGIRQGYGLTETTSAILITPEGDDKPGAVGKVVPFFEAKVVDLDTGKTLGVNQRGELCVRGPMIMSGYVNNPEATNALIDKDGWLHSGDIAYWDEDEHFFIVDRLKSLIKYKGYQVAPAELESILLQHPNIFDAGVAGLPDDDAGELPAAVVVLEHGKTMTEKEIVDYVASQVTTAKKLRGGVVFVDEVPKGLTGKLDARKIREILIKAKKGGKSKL
With `COc1cccc(-c2nc3ccc(N4CCN(C)CC4)cc3[nH]2)c1` the inhibition was 95.8% (active). Compound `Cc1nn(Cc2ccccc2Cl)c(Cl)c1C(=O)OC(C(=O)NC(N)=O)C(C)C` (stereo not given) has an inhibition of -7%. Compound `Cc1ccnc(-n2c(C)cc(/C=C3\C(=O)NC(=S)N(C)C3=O)c2C)c1` has an inhibition of 5.2%. In the case of `Cc1nc2ccc(N3CCN(C)CC3)cc2nc1C`, the inhibition is reported as 15.6%. `CN1CCN(c2cc(N3CCNCC3)ccc2[N+](=O)[O-])CC1` showed an inhibition of 5.2%.
